Experimental data as given in PubChem BioAssay.
The source made the active and inactive calls.

Experiments:
Albumin (Bos taurus) = Albumin (Bos taurus) (UniProt P02769); test: bovine serum albumin binders on microarray, profiling panel, artefact control for SMM control protein annotation, biochemical, small-molecule microarray, Alexa647 label, 635/667 nm fluorescence (AID 1118); conditions: BSA-A647 binding, fluorescence 635 nm, higher = more signal;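 note: score merges 667 nm emission intensity and signal-to-noise per printed compound spot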
Albumin (Bos taurus), sequence (P02769 whole entry, looked up): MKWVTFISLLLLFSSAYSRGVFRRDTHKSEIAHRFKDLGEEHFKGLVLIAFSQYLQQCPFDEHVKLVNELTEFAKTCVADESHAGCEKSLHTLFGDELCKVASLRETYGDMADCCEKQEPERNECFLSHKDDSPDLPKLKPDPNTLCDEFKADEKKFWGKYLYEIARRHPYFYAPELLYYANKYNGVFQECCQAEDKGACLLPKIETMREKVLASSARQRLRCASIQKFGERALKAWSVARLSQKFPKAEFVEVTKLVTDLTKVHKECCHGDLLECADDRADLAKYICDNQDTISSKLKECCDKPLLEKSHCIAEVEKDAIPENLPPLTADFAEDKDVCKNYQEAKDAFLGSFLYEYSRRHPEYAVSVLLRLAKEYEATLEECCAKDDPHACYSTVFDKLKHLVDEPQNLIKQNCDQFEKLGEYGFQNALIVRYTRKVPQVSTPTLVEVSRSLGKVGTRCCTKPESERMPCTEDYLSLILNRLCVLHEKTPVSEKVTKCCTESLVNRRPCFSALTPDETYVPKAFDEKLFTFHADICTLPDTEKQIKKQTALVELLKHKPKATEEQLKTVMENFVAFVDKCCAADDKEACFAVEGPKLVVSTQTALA

[1] = small-molecule microarray binders of probe aXIP, primary screen, biochemical, NeuroSMM set, 635/667 nm fluorescence (AID 1119); conditions: higher = more signal, called active from +8 up or from −8 down;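 note: probe is the protein aXip251-270 applied at 1 µg/mL to compound-printed slides; binding of probe to printed compounds measured as 667 nm fluorescence plus signal to noise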
[2] = small-molecule binders of probe aNOTCH3, primary screen, biochemical, small-molecule microarray, 635/667 nm fluorescence (AID 1120); conditions: higher = more signal;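 note: probe is a biotin-tagged antibody raised against NOTCH3 rather than NOTCH3 protein; score merges spot fluorescence near 667 nm with spot signal to noise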
[3] = small-molecule binders of probe aNOTCH2, primary screen, biochemical, small-molecule microarray, 635/667 nm fluorescence (AID 1121); conditions: higher = more signal;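 note: score merges feature fluorescence read at 667 nm with its signal to noise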
[4] = molecular target: Carbonic anhydrase 2 (Homo sapiens) (UniProt P00918); test: CAII small-molecule binders, profiling panel, biochemical, small-molecule microarray, Alexa647-labelled CAII (AID 1122); conditions: CAII-A647 binding fluorescence, higher = more signal
[5] = COS7 lysate on small-molecule microarray, probe aHis, 635 nm (AID 1123); conditions: COS7 cell lysate, fluorescence, higher = more signal;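 note: z-score combines 667nm fluorescence intensity with signal-to-noise per printed compound spot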
[6] = compound binding in COS7 lysate, probe aLAP1, primary screen, cell lysate, small-molecule microarray (AID 1124); conditions: probe aLAP1, fluorescence, higher = more signal;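 note: lysate comes from COS7 cells expressing LAP1 and is applied at 0.3 µg/mL; score merges spot fluorescence near 667 nm with signal-to-noise over triplicate slides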
Sam68 (KHDRBS1) = test: Sam68 small-molecule binders, primary screen, biochemical, small-molecule microarray, 635 nm fluorescence (AID 1125); conditions: small-molecule microarray binding, higher = more signal;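 note: score merges 667 nm channel intensity with signal to noise over triplicate slides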
[7] = system: Chordin-like protein 2 (CHRDL2); test: CHRDL2 small-molecule binders, primary screen, biochemical, small-molecule microarray, 635 nm fluorescence (AID 1126); conditions: small-molecule microarray binding, fluorescence 635 nm; higher = more signal;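 note: printed compound slides probed with Chrdl2 protein at 4 µg/mL for 1 h at 4 C; score merges 667 nm emission intensity with signal to noise over three replicate slides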
[8] = molecular target: Concanavalin-A (Canavalia ensiformis) (UniProt P02866); test: ConA small-molecule binders, primary screen, artefact control for SMM control protein annotation, biochemical, small-molecule microarray, Alexa647 label, 635 nm (AID 1127); conditions: ConA-A647 binding fluorescence, higher = more signal;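 note: z combines 667 nm emission intensity with signal-to-noise across three replicate slides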
Concanavalin-A (Canavalia ensiformis), sequence (P02866 whole entry, looked up): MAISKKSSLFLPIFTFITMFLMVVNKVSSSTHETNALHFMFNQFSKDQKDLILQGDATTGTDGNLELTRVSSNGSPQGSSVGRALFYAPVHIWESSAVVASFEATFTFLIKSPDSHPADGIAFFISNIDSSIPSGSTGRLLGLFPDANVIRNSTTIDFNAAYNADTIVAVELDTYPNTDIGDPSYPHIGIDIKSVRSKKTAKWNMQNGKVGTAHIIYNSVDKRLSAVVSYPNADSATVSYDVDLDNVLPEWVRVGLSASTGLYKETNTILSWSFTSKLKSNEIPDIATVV

[9] = anti-His antibody binders, primary screen, artefact control for SMM control protein annotation, biochemical, small-molecule microarray, 635 nm fluorescence (AID 1128); conditions: anti-His Alexa647 antibody binding, higher = more signal;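 note: score merges feature fluorescence with signal-to-noise for each printed compound spot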
[10] = system: Human papillomavirus type 1a E7 protein (residues 1-88); test: HPV1a E7 small-molecule binders, primary screen, biochemical, small-molecule microarray, residues 1-88, 635 nm (AID 1129); conditions: small-molecule microarray binding, fluorescence 635 nm; higher = more signal
[11] = molecular target: Focal adhesion kinase 1 (Homo sapiens) (UniProt Q05397); test: small-molecule microarray binders of FAK, primary screen, biochemical, 635/667 nm fluorescence, BSA, DTT (AID 1130); conditions: PTK2 binding, 635 nm fluorescence, higher = more signal;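 note: composite of spot emission at 667 nm and signal to noise over triplicate slides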
Focal adhesion kinase 1 (Homo sapiens), sequence (Q05397 whole entry, looked up): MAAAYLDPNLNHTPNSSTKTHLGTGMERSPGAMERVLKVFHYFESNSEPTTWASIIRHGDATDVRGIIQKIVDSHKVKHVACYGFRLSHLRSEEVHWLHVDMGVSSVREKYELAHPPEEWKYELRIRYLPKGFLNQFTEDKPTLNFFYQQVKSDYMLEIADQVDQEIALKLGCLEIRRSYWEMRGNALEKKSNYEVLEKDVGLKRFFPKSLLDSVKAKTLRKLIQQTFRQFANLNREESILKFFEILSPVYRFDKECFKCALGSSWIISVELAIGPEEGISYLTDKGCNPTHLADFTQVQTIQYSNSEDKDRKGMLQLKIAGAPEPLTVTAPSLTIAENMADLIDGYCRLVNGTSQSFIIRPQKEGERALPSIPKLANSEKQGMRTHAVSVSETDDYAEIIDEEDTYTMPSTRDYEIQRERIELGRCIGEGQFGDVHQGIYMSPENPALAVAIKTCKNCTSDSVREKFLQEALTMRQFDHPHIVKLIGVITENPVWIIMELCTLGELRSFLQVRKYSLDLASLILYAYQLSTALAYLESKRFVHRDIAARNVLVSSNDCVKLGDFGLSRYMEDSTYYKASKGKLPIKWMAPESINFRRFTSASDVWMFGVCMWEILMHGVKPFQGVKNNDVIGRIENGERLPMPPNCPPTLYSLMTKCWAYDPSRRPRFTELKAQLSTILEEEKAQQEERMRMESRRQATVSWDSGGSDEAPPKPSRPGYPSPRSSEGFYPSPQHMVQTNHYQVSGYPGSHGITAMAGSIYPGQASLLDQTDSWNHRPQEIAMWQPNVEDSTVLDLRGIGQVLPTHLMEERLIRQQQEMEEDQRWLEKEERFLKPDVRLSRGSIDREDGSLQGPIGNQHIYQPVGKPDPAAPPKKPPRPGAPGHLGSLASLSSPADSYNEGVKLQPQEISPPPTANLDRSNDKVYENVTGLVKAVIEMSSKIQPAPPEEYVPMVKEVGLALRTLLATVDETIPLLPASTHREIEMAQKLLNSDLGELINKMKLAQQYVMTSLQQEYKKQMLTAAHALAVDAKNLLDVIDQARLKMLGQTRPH

[12] = system: Fibrinogen (Alexa647-labelled); test: fibrinogen binders on compound microarrays, profiling panel, artefact control for SMM control-protein annotation, biochemical, small-molecule microarray, 635/667 nm fluorescence (AID 1131); conditions: fibrinogen-A647 binding fluorescence, higher = more signal;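 note: z-score merges 667 nm fluorescence with per-spot signal-to-noise over triplicate slides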
[13] = molecular target: Follistatin (Homo sapiens) (UniProt P19883); test: follistatin binders on small-molecule microarrays, primary screen, biochemical, small-molecule microarray, 635/667 nm fluorescence (AID 1132); conditions: FST binding, 635 nm fluorescence, higher = more signal
Follistatin (Homo sapiens), sequence (P19883 whole entry, looked up): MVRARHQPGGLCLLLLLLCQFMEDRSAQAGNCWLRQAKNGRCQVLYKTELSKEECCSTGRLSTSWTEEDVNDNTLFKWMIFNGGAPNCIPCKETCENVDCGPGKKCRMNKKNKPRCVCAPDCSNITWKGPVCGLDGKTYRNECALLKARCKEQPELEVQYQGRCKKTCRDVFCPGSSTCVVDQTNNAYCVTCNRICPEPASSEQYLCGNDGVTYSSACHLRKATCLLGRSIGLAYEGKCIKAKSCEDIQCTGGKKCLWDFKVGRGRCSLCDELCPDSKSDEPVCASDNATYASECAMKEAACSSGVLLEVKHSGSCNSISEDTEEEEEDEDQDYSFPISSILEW

[14] = molecular target: Fibroblast growth factor 2 (Homo sapiens) (UniProt P09038); test: FGF2 binders on small-molecule microarrays, primary screen, biochemical, small-molecule microarray, 635/667 nm fluorescence (AID 1133); conditions: small-molecule microarray binding, FGF2, fluorescence 635/667; higher = more signal
Fibroblast growth factor 2 (Homo sapiens), sequence (P09038 whole entry, looked up): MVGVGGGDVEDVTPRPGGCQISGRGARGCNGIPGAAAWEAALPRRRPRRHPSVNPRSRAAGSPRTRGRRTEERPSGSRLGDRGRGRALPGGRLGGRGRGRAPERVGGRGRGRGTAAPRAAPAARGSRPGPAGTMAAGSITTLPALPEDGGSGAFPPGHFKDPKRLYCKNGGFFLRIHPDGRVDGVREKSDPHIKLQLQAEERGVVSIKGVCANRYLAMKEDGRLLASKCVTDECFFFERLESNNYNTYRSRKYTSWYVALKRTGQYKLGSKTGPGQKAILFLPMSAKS

[15] = mitochondrial membrane potential change in A549 cells, profiling panel, cell-based, JC-1 fluorescence, basal, 24 h, 100 nL (AID 1138); conditions: higher = more signal;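 note: A549 lung adenocarcinoma cells under basal conditions with no added stimulus; test concentration not given here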
Lefty1 = Lefty1 binders on small-molecule microarrays, primary screen, biochemical, small-molecule microarray, 635/667 nm fluorescence (AID 1139); conditions: small-molecule microarray binding, fluorescence 635/667; higher = more signal
[16] = system: wheat germ agglutinin (Triticum aestivum), Alexa647-labelled; test: wheat germ agglutinin binders on compound microarrays, profiling panel, artefact control for SMM control-protein annotation, biochemical, small-molecule microarray, 635/667 nm fluorescence (AID 1140); conditions: WGA-A647 binding, 635 nm fluorescence, higher = more signal;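 note: score merges 667 nm feature emission with signal to noise over triplicate slides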
[17] = molecular target: Luciferin 4-monooxygenase (Photinus pyralis) (UniProt P08659); test: firefly luciferase enzyme inhibitors, primary screen, biochemical, luminescence, purified enzyme, 2006 set (AID 1141); conditions: SteadyGlo luminescence, 30 min, higher = more signal, called active from +8 up or from −8 down;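 note: cell-free assay with purified firefly luciferase at 100 ng per well in PBS; test concentration not given here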
Luciferin 4-monooxygenase (Photinus pyralis), sequence (P08659 whole entry, looked up): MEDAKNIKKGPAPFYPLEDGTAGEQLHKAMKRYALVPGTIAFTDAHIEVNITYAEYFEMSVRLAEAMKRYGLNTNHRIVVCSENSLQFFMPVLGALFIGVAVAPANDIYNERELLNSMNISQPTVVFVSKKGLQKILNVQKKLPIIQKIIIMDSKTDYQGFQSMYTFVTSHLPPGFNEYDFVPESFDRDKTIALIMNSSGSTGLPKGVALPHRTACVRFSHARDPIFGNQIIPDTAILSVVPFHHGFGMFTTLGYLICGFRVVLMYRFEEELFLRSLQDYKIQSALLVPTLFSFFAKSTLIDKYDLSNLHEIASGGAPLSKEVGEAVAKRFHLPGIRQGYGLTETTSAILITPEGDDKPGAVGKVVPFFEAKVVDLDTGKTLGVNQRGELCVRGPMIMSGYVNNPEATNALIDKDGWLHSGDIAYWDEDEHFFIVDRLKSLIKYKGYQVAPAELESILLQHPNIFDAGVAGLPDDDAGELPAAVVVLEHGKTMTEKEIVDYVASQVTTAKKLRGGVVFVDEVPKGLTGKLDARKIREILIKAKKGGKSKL

Compound	composite z-score (Albumin (Bos taurus))	composite Z-score [1]	composite z-score [2]	composite z-score [3]	composite z-score [4]	composite z-score [5]	composite z-score [6]	composite z-score (Sam68 (KHDRBS1))	composite z-score [7]	composite z-score [8]	composite z-score [9]	composite z-score [10]	composite z-score [11]	composite z-score [12]	composite z-score [13]	composite z-score [14]	z-score [15]	composite z-score (Lefty1)	composite z-score [16]	z-score [17]
O=C1[C@H]2[C@H]3[C@H](O)[C@H](O)CC(=NOC[C@@H](O)COCc4ccco4)[C@@H]3CC[C@H]2C(=O)N1Cc1ccc2c(c1)OCO2	0.29	0.564 (inactive)	-0.127	-0.148	-0.307	-0.0845	0.123	0.275	1.54	-0.19	-0.133	-0.499	-0.347	-0.952	1.35	1.56	0.96	0.793	-0.63	-0.0365 (inactive)
COC(=O)CC=C[C@@H](C)[C@@H](C=NOC[C@@H](O)[C@H]1O[C@@H]2OC(C)(C)O[C@@H]2[C@H]1O)OC	-0.0287	-0.931 (inactive)	-0.0647	-0.13	-0.131	-0.104	0.149	0.444	0.744	0.333	1.57	0.612	0.167	0.0843	0.834	0.943	0.0187	0.59	0.006	-0.512 (inactive)
CC(CCC(=O)OC[C@H]1O[C@H](C#Cc2ccccc2)C=C[C@@H]1Oc1ccc(C)cc1)=NOC[C@@H](C)[C@H](OCc1ccccc1)C(C)C	-0.607	0.35 (inactive)	-0.325	-0.226	-0.0949	1.47	-0.427	-1.2	-0.606	-1.14	0.0009	-0.849	-0.502	-1.36	-0.554	-0.625	-0.197	-0.295	-0.726	1.03 (inactive)
CCCNC(=O)OC[C@H]1O[C@H](CCON=C2C[C@@H](O)[C@@H](O)[C@@H]3[C@@H]4C(=O)N(CC)C(=O)[C@@H]4CC[C@@H]23)C=C[C@@H]1Oc1ccc(OC)cc1	0.148	-0.477 (inactive)	0.217	-0.136	0.575	0.572	0.73	1.32	0.929	0.728	1.44	0.94	0.158	0.946	1.14	0.622	-0.517	1.3	0.697	0.321 (inactive)
COc1ccc(OC[C@H]2CN3[C@@H](CC[C@@H](C)[C@@H]3c3ccc(Br)cc3)C(=O)O2)cc1	0.197	0.281 (inactive)	-0.25	-0.13	-0.657	-0.239	0.254	0.592	0.464	0.297	0.0994	-0.023	-0.305	-0.0163	0.385	0.042	-0.124	0.664	-0.108	-1.55 (inactive)
CC(=O)OC[C@H]1O[C@H](CC=NOC(C)CN2CCCc3nc(C)c(C)cc32)C=C[C@@H]1OC(C)=O (stereo not given in full)	-0.0846	1.01 (inactive)	0.0591	0.0032	0.0124	0.0855	0.53	1.2	1.15	-0.152	1.42	0.507	0.246	0.145	0.803	0.684	-0.221	0.947	-0.0862	0.767 (inactive)
CC(C)=CCCC(C)=CCON=C1C[C@@H](O)[C@@H](O)[C@@H]2[C@@H]3C(=O)N(c4cccc(Oc5ccccc5)c4)C(=O)[C@@H]3CC[C@H]12	0.631	1.38 (inactive)	-0.0288	-0.155	0.376	1.23	0.163	1.02	0.492	0.609	0.364	1.03	0.132	0.693	0.559	0.252	-0.137	0.719	0.197	0.664 (inactive)
COC(=O)C1=C(C)N(Cc2ccccc2)C2=C3C(=O)OCC[C@@H]3[C@@](O)(C(=O)OC)C(=O)N2[C@@H]1c1ccccc1	-0.0298	-0.135 (inactive)	0.0182	-0.14	-0.085	0.132	-0.186	-0.0394	0.487	0.325	0.0356	0.0787	0.19	0.332	0.384	0.402	1.48	0.836	0.0974	-0.653 (inactive)
COCCNC(=O)OCC1CCCC2(CC(OC(=O)NCc3cccc4ccccc34)CC(CCC(=O)N[C@@H](C)C(=O)OC)O2)O1 (stereo not given in full)	0.0307	0.59 (inactive)	-0.0362	-0.14	0.262	1.12	-0.107	1.3	0.665	1.03	0.522	1.13	-0.208	0.912	0.728	1.04	0.609	0.42	0.598	0.396 (inactive)
Cc1cc2c(nc1C)CCCCN2CC(O)CN1CCCc2nc(-c3ccc(Br)cc3)ccc21 (stereo not given)	0.466	-0.211 (inactive)	0.298	0.0067	0.493	0.417	0.293	0.754	0.613	0.783	0.819	0.582	0.171	-0.564	1.06	0.709	1.59	0.998	0.765	-0.802 (inactive)
